# Assay results: PubChem BioAssay (EPA / NIEHS)
# “And” between values parts separate entries of the source, which are not always exact repeats. Equal entries are not always repeated. Results filed as inconclusive are left out. Some compounds were tested as several samples or in several runs, with calls that do not always agree. The source made the active and inactive calls. The calls were made as follows, unless noted: active = hit-call score of the fitted dose curve at least 0.9, where 1 is the maximum; inactive = score below 0.9.
# What was measured:
# [1] = ACEA_ER_80hr: ACEA Biosciences xCELLigence Real-Time Cell Analysis on Estrogen Receptor Agonism for Proliferation (AID 2282667; active = hit-call score of the fitted dose curve at least 0.9, where 1 is the maximum); conditions: T47D proliferation, impedance (xCELLigence), 80 h
# Method in brief: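 T47D human breast cells were seeded on electrode plates, monitored overnight, then exposed continuously to compounds in eight-point 1:4 dilutions from 100 uM (max 0.5% DMSO). Impedance-based growth was read at 80 h, fitted upward relative to DMSO.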
# [2] = ATG_CRE_CIS: Attagene CIS-FACTORIAL HepG2 Assay for human cAMP Responsive Element (CRE) binding protein 3 (AID 2282926); conditions: HepG2 CRE cis-reporter, Attagene multiplexed mRNA; actives raise or lower the signal
# Method in brief: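 HepG2 cells transiently transfected with a multiplexed reporter library (CRE-driven unit among them) were dosed for 24 h. Reporter mRNA was quantified by RT-PCR, fluorescent labelling, HpaI digestion and capillary electrophoresis, with bidirectional fitting against DMSO baseline.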
# [3] = biological target: CCAAT/enhancer-binding protein beta (Homo sapiens) (UniProt P17676); test: ATG_C_EBP_CIS: Attagene CIS-FACTORIAL HepG2 Assay for human CCAAT/Enhancer Binding Protein (C/EBP) beta (AID 2282927); conditions: HepG2 Attagene cis-factorial transcription factor reporter; actives raise or lower the signal
# Method in brief: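 Following a 24 h incubation with test chemical, transfected HepG2 cells yielded RNA whose reporter transcripts were quantified by RT-PCR and fluorescent capillary electrophoresis, with DMSO serving as baseline for bidirectional fitting.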
# [4] = ATG_CMV_CIS: Attagene CIS-FACTORIAL HepG2 Assay for human CMV (Internal Marker) (AID 2282928); conditions: HepG2 CMV promoter reporter, transcription factor profiling; actives raise or lower the signal;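 also: endpoint acts as a background internal control marker rather than a target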
# Method in brief: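 Cell system: HepG2, transiently transfected multiple reporter units under cis promoters. Exposure: 24 h. Detection: RT-PCR, FAM labeling, HpaI digestion, capillary electrophoresis. Analysis: bidirectional, DMSO baseline.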
# [5] = ATG_DR4_LXR_CIS: Attagene CIS-FACTORIAL HepG2 Assay for human Liver X Receptor (LXR), DR4 submotif (AID 2282929); conditions: HepG2 Attagene DR4 cis-reporter, mRNA transcription; actives raise or lower the signal
# Method in brief: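 Transiently transfected HepG2 liver cells; cis-regulated reporters; 24 h dosing. RT-PCR plus CE read-out of reporter mRNA. DMSO baseline, bidirectional curve fitting.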
# [6] = ATG_AP_1_CIS: Attagene CIS-FACTORIAL HepG2 Assay for human Activator Protein 1 (AP-1) (AID 2282931); conditions: HepG2 Attagene cis-factorial AP-1 reporter mRNA; actives raise or lower the signal
# Method in brief: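 We transfected HepG2 cells transiently with a set of cis-regulated reporter transcription units, dosed them for 24 h, and quantified reporter mRNA via RT-PCR and capillary electrophoresis, scoring gain or loss of signal relative to DMSO.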
# [7] = ATG_AP_2_CIS: Attagene CIS-FACTORIAL HepG2 Assay for human Activator Protein 2 (AP-2) (AID 2282932); conditions: HepG2 AP-2 cis-reporter, Attagene transcription factor profiling; actives raise or lower the signal
# Method in brief: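 HepG2 cells were transiently transfected with multiple cis-promoter reporter transcription units and dosed for 24 h. Reporter mRNA was measured by RT-PCR with capillary electrophoresis fluorescence; bidirectional fits relative to DMSO baseline.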
# [8] = ATG_BRE_CIS: Attagene CIS-FACTORIAL HepG2 Assay for human Bone Morphogenetic Protein (BMP) Response Element (BRE) (AID 2282933); conditions: HepG2 BMP response element reporter, Attagene transcription factor profiling; actives raise or lower the signal
# Method in brief: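 A HepG2 multiplex reporter system measured inducible reporter mRNA 24 h post-dosing. Detection: RT-PCR, 6-FAM primer extension, HpaI digestion, capillary electrophoresis. Activity fitted bidirectionally relative to DMSO.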
# [9] = biological target: Retinoic acid receptor alpha (Homo sapiens) (UniProt P10276); test: ATG_DR5_RAR_CIS: Attagene CIS-FACTORIAL HepG2 Assay for human Retinoic Acid Receptor Alpha (RARE), DR5 submotif (AID 2282934); conditions: HepG2 Attagene cis-factorial RARE DR5 reporter, mRNA; actives raise or lower the signal;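 as to AC50: reporter responds to endogenous RAR alpha beta and gamma in HepG2 not RARA alone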
# Method in brief: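 Endpoint fitted in both directions relative to DMSO as negative control. It reflects DR5 cis-element reporter mRNA induction in transiently transfected HepG2 cells, measured 24 h after dosing through RT-PCR and fluorescent capillary electrophoresis.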
# [10] = biological target: Aryl hydrocarbon receptor (Homo sapiens) (UniProt P35869); test: ATG_Ahr_CIS: Attagene CIS-FACTORIAL HepG2 Assay for human Aryl Hydrocarbon Receptor (Ahr) (AID 2282930); conditions: HepG2 AhR cis-factorial reporter transcription; actives raise or lower the signal
# Method in brief: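 Values derive from bidirectional fitting against DMSO negative control. Underlying signal: cis-element reporter mRNA in transiently transfected HepG2, harvested 24 h post-dose and measured by RT-PCR plus capillary electrophoresis.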
# Chain of Aryl hydrocarbon receptor (Homo sapiens) (P35869 whole entry, looked up): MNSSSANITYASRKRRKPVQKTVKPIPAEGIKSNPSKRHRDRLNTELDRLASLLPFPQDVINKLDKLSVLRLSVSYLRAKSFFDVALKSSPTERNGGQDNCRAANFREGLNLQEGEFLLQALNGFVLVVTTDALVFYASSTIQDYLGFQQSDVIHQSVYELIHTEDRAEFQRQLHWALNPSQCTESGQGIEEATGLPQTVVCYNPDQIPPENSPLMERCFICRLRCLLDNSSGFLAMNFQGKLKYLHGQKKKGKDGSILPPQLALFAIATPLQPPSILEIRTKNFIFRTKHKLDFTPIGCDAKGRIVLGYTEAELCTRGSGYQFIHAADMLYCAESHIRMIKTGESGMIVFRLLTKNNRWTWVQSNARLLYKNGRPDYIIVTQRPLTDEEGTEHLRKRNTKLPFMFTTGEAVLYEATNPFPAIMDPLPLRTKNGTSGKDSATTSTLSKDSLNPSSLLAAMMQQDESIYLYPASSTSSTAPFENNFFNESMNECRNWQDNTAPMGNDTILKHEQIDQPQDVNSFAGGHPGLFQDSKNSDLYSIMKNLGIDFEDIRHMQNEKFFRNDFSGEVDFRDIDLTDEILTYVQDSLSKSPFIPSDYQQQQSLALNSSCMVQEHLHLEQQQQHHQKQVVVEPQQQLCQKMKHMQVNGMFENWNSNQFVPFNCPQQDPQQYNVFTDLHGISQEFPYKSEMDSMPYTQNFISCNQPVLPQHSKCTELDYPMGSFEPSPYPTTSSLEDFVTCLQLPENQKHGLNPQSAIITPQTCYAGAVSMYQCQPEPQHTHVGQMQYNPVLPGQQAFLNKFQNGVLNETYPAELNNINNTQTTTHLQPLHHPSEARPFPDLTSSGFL
# Chain of Retinoic acid receptor alpha (Homo sapiens) (P10276 whole entry, looked up): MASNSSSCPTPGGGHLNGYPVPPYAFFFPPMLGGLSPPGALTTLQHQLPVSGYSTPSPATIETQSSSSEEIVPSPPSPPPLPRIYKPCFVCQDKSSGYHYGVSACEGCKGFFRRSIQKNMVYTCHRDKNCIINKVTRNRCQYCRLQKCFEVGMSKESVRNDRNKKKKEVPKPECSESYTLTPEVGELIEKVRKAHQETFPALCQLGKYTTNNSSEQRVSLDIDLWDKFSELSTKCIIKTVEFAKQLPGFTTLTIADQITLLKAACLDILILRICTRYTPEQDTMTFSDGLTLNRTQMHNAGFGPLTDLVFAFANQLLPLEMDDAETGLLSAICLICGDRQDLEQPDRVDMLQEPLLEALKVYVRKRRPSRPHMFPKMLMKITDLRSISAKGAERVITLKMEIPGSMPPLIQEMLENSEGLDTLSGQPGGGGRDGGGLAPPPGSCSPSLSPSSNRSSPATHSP
# Chain of CCAAT/enhancer-binding protein beta (Homo sapiens) (P17676 whole entry, looked up): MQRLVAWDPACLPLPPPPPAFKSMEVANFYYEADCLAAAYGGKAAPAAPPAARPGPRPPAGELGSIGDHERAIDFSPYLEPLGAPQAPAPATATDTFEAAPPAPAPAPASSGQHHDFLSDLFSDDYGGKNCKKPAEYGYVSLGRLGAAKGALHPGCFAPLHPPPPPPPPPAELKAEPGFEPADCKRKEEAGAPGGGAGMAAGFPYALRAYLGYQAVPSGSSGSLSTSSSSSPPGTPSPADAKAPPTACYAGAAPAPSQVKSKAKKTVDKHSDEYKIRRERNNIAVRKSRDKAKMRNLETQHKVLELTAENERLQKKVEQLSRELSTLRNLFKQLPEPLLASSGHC
compound,measurement,setting,value
Nc1ccc(S(=O)(=O)Nc2nccs2)cc1,outcome,[1],inactive
same,outcome,[2],inactive
same,outcome,[3],inactive
same,outcome,[4],inactive
same,outcome,[5],inactive
same,outcome,[6],inactive
same,outcome,[7],inactive
same,outcome,[8],inactive
same,outcome,[9],inactive
O=C(Cl)C(F)(F)C(F)(F)C(F)(F)C(F)(F)C(F)(F)C(F)(F)C(F)(F)C(F)(F)F,outcome,[1],inactive
same,outcome,[2],inactive
same,outcome,[3],inactive
same,outcome,[4],inactive
same,AC50,[5],13 µM (active)
same,AC50,[6],16.1 µM (active)
same,outcome,[7],inactive
same,outcome,[8],inactive
same,outcome,[9],inactive
FC(F)(F)C(F)(F)CNCC(F)(F)C(F)(F)F,outcome,[1],inactive
same,outcome,[2],inactive
same,outcome,[3],inactive
same,outcome,[4],inactive
same,outcome,[5],inactive
same,outcome,[6],inactive
same,outcome,[7],inactive
same,outcome,[8],inactive
same,outcome,[9],inactive
CO[Si](OC)(c1ccccc1)c1ccccc1,outcome,[1],inactive
same,outcome,[2],inactive
same,outcome,[3],inactive
same,outcome,[4],inactive
same,outcome,[5],inactive
same,outcome,[6],inactive
same,outcome,[7],inactive
same,outcome,[8],inactive
same,outcome,[9],inactive
FC(F)(I)C(F)(F)C(F)(F)C(F)(F)I,AC50,[1],312 nM (active)
same,outcome,[2],inactive
same,outcome,[3],inactive
same,outcome,[4],inactive
same,outcome,[5],inactive
same,outcome,[6],inactive
same,outcome,[7],inactive
same,outcome,[8],inactive
same,outcome,[9],inactive
FC(F)(F)C(F)(F)C(F)(F)N(C(F)(F)C(F)(F)C(F)(F)F)C(F)(F)C(F)(F)C(F)(F)F,outcome,[1],inactive
same,outcome,[2],inactive
same,outcome,[3],inactive
same,outcome,[4],inactive
same,outcome,[5],inactive
same,outcome,[6],inactive
same,outcome,[7],inactive
same,outcome,[8],inactive
same,outcome,[9],inactive
O=S(=O)(O)C(F)(F)C(F)(F)C(F)(F)C(F)(F)C(F)(F)C(F)(F)C(F)(F)F,outcome,[1],inactive
same,outcome,[2],inactive
same,AC50,[3],70.3 µM (active) and 50 µM (active)
same,AC50,[5],29.7 µM (active)
same,outcome,[5],inactive
same,outcome,[10],inactive
same,AC50,[6],100 µM (active)
same,outcome,[6],inactive
same,outcome,[7],inactive
same,AC50,[8],100 µM (active)
same,outcome,[8],inactive
same,outcome,[9],inactive
CCc1ccc(C(c2ccc(CC)cc2)C(Cl)Cl)cc1,outcome,[1],inactive
same,outcome,[2],inactive
same,outcome,[3],inactive
same,AC50,[4],100 µM (active)
same,AC50,[5],51 µM (active)
same,AC50,[6],66.5 µM (active)
same,outcome,[7],inactive
same,outcome,[8],inactive
same,outcome,[9],inactive
CCCCCCC(C)OC(=O)CCCCC(=O)OC(C)CCCCCC (centres undefined),outcome,[1],inactive
same,outcome,[2],inactive
same,outcome,[3],inactive
same,outcome,[4],inactive
same,outcome,[5],inactive
same,outcome,[6],inactive
same,outcome,[7],inactive
same,outcome,[8],inactive
same,outcome,[9],inactive
FC(F)(F)C(F)(F)C(F)(F)C(F)(F)C(F)(F)C(F)(F)C(F)(F)C(F)(F)CCS,outcome,[1],inactive
same,outcome,[2],inactive
same,outcome,[3],inactive
same,outcome,[4],inactive
same,outcome,[5],inactive
same,outcome,[6],inactive
same,outcome,[7],inactive
same,outcome,[8],inactive
same,outcome,[9],inactive
CC/C=C\CCOC(=O)c1ccccc1,outcome,[1],inactive
same,outcome,[2],inactive
same,outcome,[3],inactive
same,outcome,[4],inactive
same,outcome,[5],inactive
same,outcome,[6],inactive
same,outcome,[7],inactive
same,outcome,[8],inactive
same,outcome,[9],inactive
O=C(O)C=C(C(F)(F)F)C(F)(F)F,outcome,[1],inactive
same,outcome,[2],inactive
same,outcome,[3],inactive
same,outcome,[4],inactive
same,outcome,[5],inactive
same,outcome,[10],inactive
same,outcome,[6],inactive
same,outcome,[7],inactive
same,outcome,[8],inactive
same,outcome,[9],inactive
CCCCOCCOCCOC(=O)CCCCC(=O)OCCOCCOCCCC,outcome,[1],inactive
same,outcome,[2],inactive
same,outcome,[3],inactive
same,outcome,[4],inactive
same,outcome,[5],inactive
same,outcome,[6],inactive
same,outcome,[7],inactive
same,outcome,[8],inactive
same,outcome,[9],inactive
CC(C)=CCCC(C)CCOC(=O)C(C)C (centres undefined),outcome,[1],inactive
same,outcome,[2],inactive
same,outcome,[3],inactive
same,outcome,[4],inactive
same,outcome,[5],inactive
same,outcome,[10],inactive
same,outcome,[6],inactive
same,outcome,[7],inactive
same,outcome,[8],inactive
same,outcome,[9],inactive
CN(C)Cc1ccccc1O,AC50,[1],4580 nM (active)
same,outcome,[2],inactive
same,outcome,[3],inactive
same,outcome,[4],inactive
same,outcome,[5],inactive
same,outcome,[6],inactive
same,outcome,[7],inactive
same,outcome,[8],inactive
same,outcome,[9],inactive
FC1CC(F)(F)C(F)(F)C1(F)F (centres undefined),outcome,[1],inactive
same,outcome,[2],inactive
same,outcome,[3],inactive
same,outcome,[4],inactive
same,outcome,[5],inactive
same,outcome,[6],inactive
same,outcome,[7],inactive
same,outcome,[8],inactive
same,outcome,[9],inactive
CCN(Cc1cccc(S(=O)(=O)O)c1)c1ccc(C(=C2C=CC(=[N+](CC)Cc3cccc(S(=O)(=O)O)c3)C=C2)c2ccc(O)cc2S(=O)(=O)[O-])cc1,outcome,[1],inactive
same,outcome,[2],inactive
same,outcome,[3],inactive
same,outcome,[4],inactive
same,outcome,[5],inactive
same,AC50,[10],33 µM (active)
same,outcome,[6],inactive
same,outcome,[7],inactive
same,outcome,[8],inactive
same,outcome,[9],inactive
OCC(F)(F)C(F)(F)C(F)(F)C(F)(F)C(F)(F)C(F)(F)F,outcome,[1],inactive
same,outcome,[2],inactive
same,AC50,[3],204 µM (active)
same,outcome,[4],inactive
same,outcome,[5],inactive
same,outcome,[6],inactive
same,outcome,[7],inactive
same,outcome,[8],inactive
same,outcome,[9],inactive
CC(C)(C)c1ccc(OC2CCCCC2O)cc1 (centres undefined),outcome,[1],inactive
same,outcome,[2],inactive
same,outcome,[3],inactive
same,AC50,[4],48.8 µM (active)
same,outcome,[5],inactive
same,AC50,[6],24.5 µM (active)
same,outcome,[7],inactive
same,AC50,[8],42.4 µM (active)
same,outcome,[9],inactive
O[Si](c1ccccc1)(c1ccccc1)c1ccccc1,outcome,[1],inactive
same,outcome,[2],inactive
same,outcome,[3],inactive
same,outcome,[4],inactive
same,AC50,[5],9.89 µM (active)
same,AC50,[6],100 µM (active)
same,outcome,[7],inactive
same,AC50,[8],32.3 µM (active)
same,outcome,[9],inactive
C1COCCN1,outcome,[1],inactive
same,outcome,[2],inactive
same,outcome,[3],inactive
same,outcome,[5],inactive
same,outcome,[10],inactive
same,outcome,[6],inactive
same,outcome,[7],inactive
same,outcome,[8],inactive
same,outcome,[9],inactive
C=CC(=O)OCC(F)(F)C(F)(F)C(F)(F)C(F)(F)COC(=O)C=C,outcome,[1],inactive
same,AC50,[2],43.5 µM (active)
same,AC50,[3],50 µM (active)
same,AC50,[4],58.1 µM (active)
same,AC50,[5],31.3 µM (active)
same,outcome,[10],inactive
same,AC50,[6],50 µM (active)
same,outcome,[7],inactive
same,outcome,[8],inactive
same,AC50,[9],60.6 µM (active)
Cc1cccc(N(C)C)c1,outcome,[1],inactive
same,outcome,[2],inactive
same,outcome,[3],inactive
same,outcome,[4],inactive
same,outcome,[5],inactive
same,outcome,[6],inactive
same,outcome,[7],inactive
same,outcome,[8],inactive
same,outcome,[9],inactive
